Measurements taken from PubChem BioAssay (EPA / NIEHS).
Active and inactive are the calls of the source. The calls were made as follows: active = hit-call score of the fitted dose curve at least 0.9, where 1 is the maximum; inactive = score below 0.9.

Columns and labels:
Details in all cases: mRNA level, 48 h; actives raise or lower the signal
[1] = read-out: growth arrest and DNA damage 45 (GADD45G), GADD45G (gene 10912); assay: LTEA_HepaRG_GADD45G: Life Technologies and Expression Analysis (LTEA) Assay for growth arrest and DNA damage 45 (GADD45G) using HepaRG (AID 2283499)
Summary of the method: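 Human hepatic HepaRG line treated 48 h with chemicals (eight concentrations, half-log steps from 100 uM); transcript induction or repression of GADD45G scored by qRT-PCR versus DMSO vehicle.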

[2] = read-out: Glutamate-cysteine ligase regulatory (GCLM), GCLM (gene 2730); assay: LTEA_HepaRG_GCLM: Life Technologies and Expression Analysis (LTEA) Assay for Glutamate-cysteine ligase regulatory (GCLM) using HepaRG (AID 2283500)
Summary of the method: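 Differentiated human HepaRG cells exposed 48 h in serum-free induction medium to 8-point half-log concentrations (top 100 uM, 0.5% DMSO), in duplicate. GCLM mRNA quantified by qRT-PCR, normalized to ACTB, GAPDH, POLR2A; bidirectional fitting versus DMSO.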

[3] = read-out: Glutathione S-transferase M3 (GSTM3), GSTM3 (gene 2947); assay: LTEA_HepaRG_GSTM3: Life Technologies and Expression Analysis (LTEA) Assay for Glutathione S-transferase M3 (GSTM3) using HepaRG (AID 2283501)
Summary of the method: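 Changes in GSTM3 expression, an oxidative-stress marker, were scored by bidirectional curve fitting against 0.5% DMSO vehicle. Human HepaRG cultures received chemicals for 48 h in duplicate, highest concentration 100 uM with half-log dilutions.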

[4] = read-out: Heat shock 70 kDa protein 1 (HSPA1A), gene 3303; assay: LTEA_HepaRG_HSPA1A: Life Technologies and Expression Analysis (LTEA) Assay for Heat shock 70 kDa protein 1 (HSPA1A) using HepaRG (AID 2283502)
Summary of the method: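 Differentiated human HepaRG cells in serum-free induction medium were exposed in duplicate for 48 h to eight concentrations (top 100 uM, half-log steps, 0.5% DMSO). HSPA1A mRNA was quantified by qRT-PCR, normalized to ACTB, GAPDH and POLR2A, and fitted bidirectionally against DMSO.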

[5] = read-out: Hypoxia-inducible factor 1-alpha (Homo sapiens) (UniProt Q16665); assay: LTEA_HepaRG_HIF1A: Life Technologies and Expression Analysis (LTEA) Assay for Hypoxia-inducible factor 1 (HIF1A) Trancription factor using HepaRG (AID 2283503)
Summary of the method: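 HepaRG, 48 h exposure, 8-pt half-log series from 100 uM, 0.5% DMSO vehicle, duplicates. Readout: HIF1A transcript by qRT-PCR (Fluidigm array), housekeeping-normalised. Bidirectional curve fit vs DMSO baseline.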

[6] = read-out: 3-Hydroxy-3-Methylglutaryl-CoA Synthase 2 (HMGCS2), HMGCS2 (gene 3158); assay: LTEA_HepaRG_HMGCS2: Life Technologies and Expression Analysis (LTEA) Assay for 3-Hydroxy-3-Methylglutaryl-CoA Synthase 2 (HMGCS2) using HepaRG (AID 2283504)
Summary of the method: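 Expression of HMGCS2 in human HepaRG liver cells is measured by qRT-PCR 48 h after dosing (highest 100 uM, half-log series, 0.5% DMSO). Values come from bidirectional concentration-response fitting with DMSO as baseline.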

[7] = read-out: HGF (gene 3082); assay: LTEA_HepaRG_HGF: Life Technologies and Expression Analysis (LTEA) Assay for Hepatocyte Growth Facto (HGF) using HepaRG (AID 2283505)
Summary of the method: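 Gain or loss of HGF mRNA in human HepaRG liver cells after 48 h chemical exposure; eight concentrations up to 100 uM with 0.5% DMSO vehicle, quantified by TaqMan qRT-PCR.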

[8] = read-out: Insulin Like Growth Factor 1 (IGF1), IGF1 (gene 3479); assay: LTEA_HepaRG_IGF1: Life Technologies and Expression Analysis (LTEA) Assay for Insulin Like Growth Factor 1 (IGF1) using HepaRG (AID 2283506)
Summary of the method: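 Differentiated human HepaRG cells were dosed for 48 h in serum-free induction medium with 0.5% DMSO, eight half-log concentrations up to 100 uM, in duplicate. IGF1 mRNA was quantified by qRT-PCR normalized to ACTB, GAPDH, POLR2A; bidirectional fitting versus DMSO.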

[9] = read-out: Intercellular Adhesion Molecule 1 (ICAM1), ICAM1 (gene 3383); assay: LTEA_HepaRG_ICAM1: Life Technologies and Expression Analysis (LTEA) Assay for Intercellular Adhesion Molecule 1 (ICAM1) using HepaRG (AID 2283507)
Summary of the method: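 Gain or loss of transcript in HepaRG hepatic cells is quantified by qRT-PCR after 48 h chemical exposure (up to 100 uM, half-log steps), with DMSO as baseline.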

[10] = read-out: Insulin-like growth factor-binding protein 1 (IGFBP1), IGFBP1 (gene 3484); assay: LTEA_HepaRG_IGFBP1: Life Technologies and Expression Analysis (LTEA) Assay for Insulin-like growth factor-binding protein 1 (IGFBP1) using HepaRG (AID 2283508)
Summary of the method: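 mRNA induction or loss was quantified by qRT-PCR after 48 h chemical exposure of human HepaRG cells, with 0.5% DMSO as vehicle and baseline. Concentration-response over eight points up to 100 uM.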

[11] = read-out: Interleukin 6 (IL6), IL6 (gene 3569); assay: LTEA_HepaRG_IL6: Life Technologies and Expression Analysis (LTEA) Assay for Interleukin 6 (IL6) using HepaRG (AID 2283509)
Summary of the method: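 Differentiated human HepaRG cells, plated 48 h then switched to serum-free induction medium, were exposed in duplicate for 48 h to eight half-log concentrations up to 100 uM in 0.5% DMSO. IL6 mRNA measured by qRT-PCR, normalized to ACTB/GAPDH/POLR2A.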

[12] = read-out: Interleukin 6 Receptor (IL6R), IL6R (gene 3570); assay: LTEA_HepaRG_IL6R: Life Technologies and Expression Analysis (LTEA) Assay for Interleukin 6 Receptor (IL6R) using HepaRG (AID 2283510)
Summary of the method: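 Differentiated human HepaRG cells, plated 48 h then switched to serum-free induction medium, were dosed in duplicate for 48 h at eight half-log concentrations up to 100 uM in 0.5% DMSO. IL6R mRNA quantified by qRT-PCR, normalized to ACTB/GAPDH/POLR2A; bidirectional fit versus DMSO.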

[13] = read-out: Potassium channel subfamily K member 1 (KCNK1), KCNK1 (gene 3775); assay: LTEA_HepaRG_KCNK1: Life Technologies and Expression Analysis (LTEA) Assay for Potassium channel subfamily K member 1 (KCNK1) using HepaRG (AID 2283511)
Summary of the method: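 Differentiated human HepaRG cells in serum-free induction medium were exposed in duplicate for 48 h to 8 half-log concentrations up to 100 uM in 0.5% DMSO. KCNK1 mRNA was measured by TaqMan qRT-PCR, normalized to ACTB, GAPDH and POLR2A, and fitted bidirectionally versus DMSO.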

[14] = read-out: Keratin 19 (KRT19), KRT19 (gene 3880); assay: LTEA_HepaRG_KRT19: Life Technologies and Expression Analysis (LTEA) Assay for Keratin 19 (KRT19) using HepaRG (AID 2283512)
Summary of the method: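 Gene-expression endpoint in the human liver line HepaRG after 48 h exposure to up to 100 uM test chemical with 0.5% DMSO vehicle; KRT19 mRNA by qRT-PCR, analyzed bidirectionally versus DMSO.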

[15] = read-out: JUN Transcription Factor, JUN (gene 3725); assay: LTEA_HepaRG_JUN: Life Technologies and Expression Analysis (LTEA) Assay for JUN Transcription Factor using HepaRG (AID 2283513)
Summary of the method: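 Differentiated HepaRG cells were exposed to chemicals for 48 h in serum-free induction medium, 8 concentrations from 100 uM in half-log steps, 0.5% DMSO vehicle, in duplicate. JUN mRNA was quantified by TaqMan qRT-PCR, normalized to ACTB, GAPDH, POLR2A.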

[16] = read-out: Lipase C (LIPC), LIPC (gene 3990); assay: LTEA_HepaRG_LIPC: Life Technologies and Expression Analysis (LTEA) Assay for Lipase C (LIPC) using HepaRG (AID 2283514)
Summary of the method: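 Differentiated human HepaRG cells in serum-free induction medium were exposed in duplicate for 48 h to eight concentrations (top 100 uM, half-log steps, 0.5% DMSO). LIPC mRNA was quantified by TaqMan qRT-PCR, normalized to ACTB, GAPDH and POLR2A, with bidirectional fitting versus DMSO.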

[17] = read-out: Lipoprotein lipase (LPL), LPL (gene 4023); assay: LTEA_HepaRG_LPL: Life Technologies and Expression Analysis (LTEA) Assay for Lipoprotein lipase (LPL) using HepaRG (AID 2283515)
Summary of the method: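 Differentiated human HepaRG cells in serum-free induction medium were exposed in duplicate for 48 h to eight half-log concentrations (top 100 uM) in 0.5% DMSO. LPL mRNA was quantified by TaqMan qRT-PCR, normalized to ACTB, GAPDH and POLR2A.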

[18] = read-out: MicroRNA 122 (MIR122), gene 406906; assay: LTEA_HepaRG_MIR122: Life Technologies and Expression Analysis (LTEA) Assay for MicroRNA 122 (MIR122) using HepaRG (AID 2283516); also: the transcript read is the microRNA miR-122
Summary of the method: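 Differentiated human HepaRG cells were exposed 48 h in serum-free induction medium to eight half-log concentrations (top 100 uM, 0.5% DMSO). Transcript level was measured by TaqMan qRT-PCR, normalized to ACTB, GAPDH and POLR2A, and fitted bidirectionally versus DMSO.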

[19] = read-out: matrix metalloproteinase-10 (MMP10), MMP10 (gene 4319); assay: LTEA_HepaRG_MMP10: Life Technologies and Expression Analysis (LTEA) Assay for matrix metalloproteinase-10 (MMP10) using HepaRG (AID 2283517)
Summary of the method: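 HepaRG, collagen I, ~100,000 cells/well; serum-free induction medium; 48 h exposure, duplicate, 8-pt half-log to 100 uM, 0.5% DMSO. Readout: TaqMan qRT-PCR, normalized to ACTB/GAPDH/POLR2A; bidirectional fit vs DMSO.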

[20] = read-out: MYC, MYC (gene 4609); assay: LTEA_HepaRG_MYC: Life Technologies and Expression Analysis (LTEA) Assay for MYC using HepaRG (AID 2283518)
Summary of the method: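 Cells are thawed, plated and cultured 48 h, then treated for 48 h with test chemicals (eight half-log concentrations from 100 uM, 0.5% DMSO vehicle). RNA is isolated and MYC expression quantified by qRT-PCR against three housekeeping genes.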

Sequence of Hypoxia-inducible factor 1-alpha (Homo sapiens) (Q16665 whole entry, looked up): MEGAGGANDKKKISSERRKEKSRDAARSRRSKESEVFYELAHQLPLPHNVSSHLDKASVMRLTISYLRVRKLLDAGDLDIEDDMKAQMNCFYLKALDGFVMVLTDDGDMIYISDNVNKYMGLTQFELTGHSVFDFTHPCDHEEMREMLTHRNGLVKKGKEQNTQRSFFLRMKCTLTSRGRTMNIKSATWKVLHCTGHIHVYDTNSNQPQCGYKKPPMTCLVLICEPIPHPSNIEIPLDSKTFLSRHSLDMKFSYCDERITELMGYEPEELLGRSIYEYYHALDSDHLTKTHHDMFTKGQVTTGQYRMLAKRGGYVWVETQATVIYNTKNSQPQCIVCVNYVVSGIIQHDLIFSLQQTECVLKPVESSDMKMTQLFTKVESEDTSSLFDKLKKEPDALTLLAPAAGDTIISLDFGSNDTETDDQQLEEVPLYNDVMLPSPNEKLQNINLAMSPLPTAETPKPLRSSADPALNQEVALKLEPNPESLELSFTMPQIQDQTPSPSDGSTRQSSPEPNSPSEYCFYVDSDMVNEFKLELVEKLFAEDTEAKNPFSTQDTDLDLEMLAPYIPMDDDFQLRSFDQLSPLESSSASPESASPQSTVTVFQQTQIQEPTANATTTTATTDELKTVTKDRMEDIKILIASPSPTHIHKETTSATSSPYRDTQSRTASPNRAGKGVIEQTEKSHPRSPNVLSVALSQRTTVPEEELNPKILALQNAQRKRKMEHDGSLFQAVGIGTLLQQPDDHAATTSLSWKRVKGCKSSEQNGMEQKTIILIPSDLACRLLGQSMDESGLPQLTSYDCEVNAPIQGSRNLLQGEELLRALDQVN

**Q.** What does the source list for `CNC(=O)[C@H]1O[C@@H](n2cnc3c(NCc4cc(Cl)ccc4OCc4cc(C)no4)ncnc32)[C@H](O)[C@@H]1N`?
**A.** outcome [1]: inactive; outcome [2]: inactive; outcome [3]: inactive; outcome [4]: inactive; outcome [5]: inactive; outcome [6]: inactive; outcome [7]: inactive; outcome [8]: inactive; outcome [9]: inactive; outcome [10]: inactive; outcome [11]: inactive; outcome [12]: inactive; outcome [13]: inactive; outcome [14]: inactive; outcome [15]: inactive; outcome [16]: inactive; outcome [17]: inactive; outcome [18]: inactive; outcome [19]: inactive; outcome [20]: inactive

**Q.** With `Cc1ccc(C(C)C)c(O)c1` as the compound, how does the outcome [1] read?
**A.** inactive

**Q.** What about the outcome [2] of the same compound?
**A.** inactive

**Q.** And the outcome [3]?
**A.** inactive

**Q.** And the outcome [4]?
**A.** inactive

**Q.** What about the outcome [5] of the same compound?
**A.** inactive

**Q.** And the outcome [6]?
**A.** inactive

**Q.** What about the outcome [7] of the same compound?
**A.** inactive

**Q.** What about the outcome [8] of the same compound?
**A.** inactive

**Q.** And the outcome [9]?
**A.** inactive

**Q.** What about the outcome [10] of the same compound?
**A.** inactive

**Q.** What about the outcome [11] of the same compound?
**A.** inactive

**Q.** What about the outcome [12] of the same compound?
**A.** inactive

**Q.** What about the outcome [13] of the same compound?
**A.** inactive

**Q.** What about the outcome [14] of the same compound?
**A.** inactive

**Q.** And the outcome [15]?
**A.** inactive

**Q.** And the outcome [16]?
**A.** inactive

**Q.** What about the outcome [17] of the same compound?
**A.** inactive

**Q.** And the outcome [18]?
**A.** inactive

**Q.** And the outcome [19]?
**A.** inactive

**Q.** And the outcome [20]?
**A.** inactive

**Q.** Which results are given for `O=C(N[C@@H](Cc1ccccc1)[C@@H](O)C(=O)N1C[C@@H](O)[C@@H](O)C1)c1cc2cc(Cl)ccc2[nH]1`?
**A.** outcome [1]: inactive; outcome [2]: inactive; outcome [3]: inactive; outcome [4]: inactive; outcome [5]: inactive; AC50 [6]: 89 µM (active); outcome [7]: inactive; outcome [8]: inactive; outcome [9]: inactive; AC50 [10]: 63.4 µM (active); outcome [11]: inactive; outcome [12]: inactive; outcome [13]: inactive; outcome [14]: inactive; outcome [15]: inactive; outcome [16]: inactive; AC50 [17]: 20.1 µM (active); outcome [18]: inactive; outcome [19]: inactive; outcome [20]: inactive
